Data published in PubChem BioAssay AID2567 (National Center for Advancing Translational Sciences (NCATS), 2010).
Several values for one entry are separate records, joined by “and”; a condition that tells them apart may be missing. Identical values can stand only once. Records with an inconclusive call do not appear. Unmarked numbers belong to inactive results. Activity calls are given as the source filed them. The call rests on the fitted dose curve; in most records, active means well fitted antagonist curve with a large enough effect in the main read-out, with a control signal flat; inconclusive means small, poorly fitted or top-dose-only effect; inactive means no such curve, though single readings can be large or run the other way.

Each compound was assayed against Neuropeptide S receptor (Homo sapiens) (UniProt Q6W5P4) (assay: Confirmation Concentration-Response Assay for Antagonists of the Neuropeptide S Receptor: Calcium Signal Transduction, SAR for Probe). Conditions: CHO-NPSR cells, NPS-induced calcium fluorescence, FDSS; series mostly up to 50.9 µM; activity change, negative = inhibition: at the top concentration.
Text: NIH Chemical Genomics Center [NCGC] NIH Molecular Libraries Probe Production centers Network [MLPCN] MLPCN Grant: X01-DA026210-01 Assay Submitter (PI): Heilig, Markus Alexander NCGC Assay Overview: Neuropeptide S receptor (NPSR), previously known as GPR154, is a recently de-orphanized G protein coupled receptor. Its endogenous ligand is the 20 amino acids peptide Neuropeptide S (NPS). […] NPS and its receptor are found in various tissues. Specifically they are highly expressed in brain areas that have been implicated in modulation of arousal, stress and anxiety. Central administration of NPS in mice produces an unusual profile of activity by inducing wakefulness and arousal, while at the same time suppressing anxiety. Therefore, NPSR may represent a novel drug target for the treatment of sleep and anxiety disorders. To identify NPSR antagonists, we developed a cell-based assay with transfected NPS receptor. NPS can stimulate the production of cAMP as well as release intracellular calcium in Chinese hamster ovary cells stably expressing NPS receptor. This change in intracellular calcium can be detected using a calcium indicator dye on a calcium imaging plate reader system (FDSS).
NCGC Assay Protocol Summary: A Chinese hamster ovary (CHO) cell line stably expressing the NPS receptor (CHO-NPSR) was obtained from Dr. Heilig lab at NIAAA and maintained in F-12 Kaighn's media (Invitrogen, Carlsbad, CA, 21127) supplemented with 10 % FBS, 100 units/ml penicillin, 100 ug/ml streptomycin and 250 ug/ml geneticin at 37C, 5% CO2 in a humidified atmosphere. Before the assay, aliquots of cells were frozen and stored at -135C. The assay was performed on a FDSS-7000 kinetic plate reader in 1536-well format. For both agonist (1-220s) and antagonist (221-400s) phases, the maximums of kinetic fluorescence responses were converted separately into text files using the instrument's software data export utility. Data for agonist response were normalized to the controls for basal activity (DMSO only) and 100% activation (NPS). […] AC50 values were determined from concentration-response data modeled with the standard Hill equation. NPS 1536-well FDSS assay protocol: (1) Frozen CHO-NPSR cells were thaw, washed once with fresh media and resuspended in F-12 Kaighn's media supplemented with 10 % FBS, 100 units/ml penicillin and 100 ug/ml streptomycin. Cells were plated at 3 ul/well (1200 cells) to black, clear-bottom, tissue-culture treated 1536-well plates, and then cultured at 37C, 5 % CO2 for 16 to 30 hours. (2) Add 3 ul of calcium dye (from High Performance PBX Calcium Assay Kit, BD Biosciences). The calcium dye was prepared according to the manufactory's instruction. (3) Incubation at 37C, 5 % CO2 for 60 to 120 min. (4) Load plates to FDSS-7000. The following steps were performed on FDSS-7000. (5) Record fluorescent background (Ex 480 nm, Em 520-560 nm) for 10 s. (6) Add 23 nl/well of compound in DMSO solution. The final titration for each compound was between 0.6 nM and 46 uM. Record agonist response for 210 s. (7) Add 2 ul of stimulation reagent (1X HBSS buffer, 0.1% BSA, 60 nM NPS). Record antagonist response for 140 s. Keywords: MLSMR, MLPCN, NIH Roadmap, qHTS, NCGC, NPS, Neuropeptide S Antagonists

Sequence of Neuropeptide S receptor (Homo sapiens) (Q6W5P4 whole entry, looked up): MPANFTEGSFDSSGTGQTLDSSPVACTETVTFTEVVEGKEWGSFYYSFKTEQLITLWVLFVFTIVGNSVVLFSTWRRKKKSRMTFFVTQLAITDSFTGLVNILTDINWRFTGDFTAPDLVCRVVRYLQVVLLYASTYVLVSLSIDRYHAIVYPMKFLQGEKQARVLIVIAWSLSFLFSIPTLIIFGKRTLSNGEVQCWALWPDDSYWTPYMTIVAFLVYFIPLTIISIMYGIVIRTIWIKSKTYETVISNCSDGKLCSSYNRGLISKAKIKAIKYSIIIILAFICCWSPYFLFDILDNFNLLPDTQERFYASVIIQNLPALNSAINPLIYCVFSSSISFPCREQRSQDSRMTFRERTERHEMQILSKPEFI

Row | SMILES | Potency | activity change, negative = inhibition
1 | CCOC(=O)c1c(-n2c(C)cc(C=C3C(=O)NC(=S)NC3=O)c2C)sc2c1CCCC2 | 2 µM (active) | 
2 | Cc1nc2ccccn2c1P(=S)(c1ccccc1)c1ccccc1 | 9.79 µM (active) | 
3 | Cc1c(P(=S)(c2ccccc2)c2ccccc2)[n+]2ccccc2n1C | 199 nM (active) and 251 nM (active) and 220 nM (active) | 
4 | Cn1cc(P(=S)(c2ccccc2)c2ccccc2)c2ccccc21 |  | -16.2%
5 | Cc1c(P(=S)(c2ccccc2)c2ccccc2)[n+]2ccccc2n1CCc1ccccc1 | 1.38 µM (active) | 
6 | Cc1c(P(=S)(c2ccccc2)c2ccccc2)c2ccccc2n1C |  | -16.7%
7 | S=P(c1ccccc1)(c1ccccc1)c1c(-c2ccccc2)[nH]c2ccccc12 |  | -14.5%
8 | C=C(C=O)C[C@@H]1C[C@H](O)C2OC3C[C@]4(C)OC5/C=C\CC6OC7C(CC=CCC6OC5CCCC4OC3CC2O1)OC1CC2OC3CC(=O)OC3C[C@@H](C)C[C@@]2(C)OC1C[C@@H]7C (stereo partly drawn) | 0.501 µM (active) | 
9 | S=P(c1ccccc1)(c1ccccc1)c1cnc2ccccn12 | 12.3 µM (active) | 
10 | S=P(c1ccccc1)(c1ccccc1)c1c[n+](Cc2ccccc2)c2ccccn12 | 6.93 µM (active) | 
11 | Cc1c(P(=S)(c2ccccc2)c2ccccc2)[n+]2ccccc2n1CCCc1ccccc1 | 0.0552 µM (active) | 
12 | CC(=O)Nc1cc([As](=O)(O)O)ccc1O |  | 25.2% [at 19.3 µM]
13 | Cc1c(P(=S)(c2ccccc2)c2ccccc2)[n+]2ccccc2n1Cc1ccccc1 | 1.74 µM (active) | 
14 | Cn1c(-c2ccccc2)c(P(=S)(c2ccccc2)c2ccccc2)c2ccccc21 |  | 7.11%
15 | CNc1ccc2oc(C[C@H]3O[C@@]4(CC[C@H]3C)O[C@H]([C@H](C)C(=O)c3ccc[nH]3)[C@H](C)C[C@H]4C)nc2c1C(=O)O | 0.0158 µM (active) | 
16 | Cc1c(P(=S)(c2ccccc2)c2ccccc2)[n+]2ccccc2n1C/C=C/c1ccccc1 | 0.0438 µM (active) | 
17 | C=C1C(=O)O[C@@H]2C[C@@H](C)[C@@H]3C=CC(=O)[C@@]3(C)[C@@H](OC(=O)CC(=O)O[C@H]3[C@@H]4C(=C)C(=O)O[C@@H]4C[C@@H](C)[C@@H]4C=CC(=O)[C@]43C)[C@H]12 | 0.0891 µM (active) | 
18 | C[C@H]1CCCC(=O)CCCCCc2cc(O)cc(O)c2C(=O)O1 |  | 10.8% [at 19.3 µM]
